Compounds without any hit were thinned out: in the full panel of roughly 79,000, 15% have a hit. Calls of active or inactive are those of the source. No stated cut-off is given here; in the data, active means growth inhibition above about 70%; inactive means the rest.
How the values were obtained:
[1] = NCI Yeast Anticancer Drug Screen. Data for the rad50 strain (AID 155);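 further: 0% = growth of vehicle-only cultures of the same strain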; settings: S. cerevisiae rad50 strain growth inhibition, active compounds read high
Method in brief: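 Readout: growth inhibition relative to vehicle-treated cultures. Compound exposure was carried out in a genetically defined yeast strain deficient in DNA damage repair.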

[2] = NCI Yeast Anticancer Drug Screen. Data for the mec2-1 strain (AID 157); settings: S. cerevisiae mec2-1 strain, active compounds read high
Method in brief: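 Using mec2-1 yeast: add compound, measure growth, express inhibition versus vehicle-treated cultures.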

[3] = NCI Yeast Anticancer Drug Screen. Data for the sgs1 mgt1 strain (AID 161);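 further: 0% = growth of cultures given vehicle only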; settings: S. cerevisiae sgs1 mgt1 strain, active compounds read high
Method in brief: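 Yeast cells carrying a defined DNA-repair defect were exposed to test compounds. Growth inhibition was measured relative to vehicle-treated controls.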

[4] = NCI Yeast Anticancer Drug Screen. Data for the cln2 rad14 strain (AID 165);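 further: 0% = growth equal to vehicle treated cultures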; settings: S. cerevisiae cln2 rad14 strain, active compounds read high
Method in brief: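 Yeast strain cln2 rad14, bearing defects in cell cycle control and DNA repair, serves as the test system; values reflect growth inhibition compared with vehicle.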

[5] = NCI Yeast Anticancer Drug Screen. Data for the bub3 strain (AID 167); settings: S. cerevisiae bub3 mutant strain, active compounds read high
Method in brief: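 Readout: yeast growth inhibition, expressed relative to vehicle-only wells. The test organism is a mutant strain from a panel with lesions in DNA repair or checkpoint genes.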

[6] = NCI Yeast Anticancer Drug Screen. Data for the mlh1 rad18 strain (AID 175); settings: S. cerevisiae mlh1 rad18 strain growth inhibition, active compounds read high
Method in brief: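 Steps: expose repair-defective yeast to compound; measure growth; express inhibition against vehicle-treated controls.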

[7] = at 5.0 µM (retest, dose inferred, filed as 0.5)
[8] = at 50.0 µM (retest, dose inferred, filed as 5.0)

Measured: growth inhibition

N#C/C=C(\c1ccccc1)c1c[nH]c2ccccc12
inactive: [1]; [7] -144% | [2]; [7] -46% | [3]; [7] -62% | [4]; [7] -58% | [5]; [7] -63% | [6]; [7] -120%
active: [1]; [8] 97% | [1]; at 50.0 µM 97.5% | [2]; [8] 99% | [2]; at 50.0 µM 98.1% | [3]; [8] 98% | [3]; at 50.0 µM 98.7% | [4]; [8] 98% | [4]; at 50.0 µM 95.8% | [5]; [8] 97% | [5]; at 50.0 µM 97% | [6]; [8] 98% | [6]; at 50.0 µM 98.2%

C[CH2][Sn]([CH2]C)([O]C(=O)c1cccc(OC)c1)[O][Sn]([CH2]C)([CH2]C)[O]C(=O)c1cccc(OC)c1
inactive: [1]; [7] 31% | [1]; [8] 69% | [1]; at 50.0 µM 59.5% | [2]; [7] 30% | [2]; at 50.0 µM 39.2% | [3]; [7] 36% | [3]; at 50.0 µM 37.5% | [4]; [7] 30% | [4]; [8] 58% | [4]; at 50.0 µM 40.8% | [5]; [7] 30% | [5]; at 50.0 µM 37.5% | [6]; [7] 40% | [6]; at 50.0 µM 56.5%
active: [2]; [8] 79% | [3]; [8] 76% | [5]; [8] 86% | [6]; [8] 74%

O=C1CCC(=O)c2c1c(O)c1ccncc1c2O
active: [1]; [8] 99% | [1]; at 50.0 µM 98.1% | [2]; [8] 99% | [2]; at 50.0 µM 99.3% | [3]; [8] 99% | [3]; at 50.0 µM 99.2% | [4]; [8] 99% | [4]; at 50.0 µM 98.5% | [5]; [8] 99% | [5]; at 50.0 µM 99.2% | [6]; [8] 99% | [6]; at 50.0 µM 99%
inactive: [1]; [7] 18% | [2]; [7] 26% | [3]; [7] 31% | [4]; [7] 11% | [5]; [7] 16% | [6]; [7] 41%

Nc1c(/C=C/c2cc3cc(C4=NCCN4)ccc3o2)[nH]c2cc(C3=NCCN3)ccc12
active: [1]; [8] 98% | [1]; at 50.0 µM 97.5% | [2]; [8] 98% | [2]; at 50.0 µM 98% | [3]; [8] 99% | [3]; at 50.0 µM 98.2% | [4]; [8] 97% | [4]; at 50.0 µM 97.4% | [5]; [8] 98% | [5]; at 50.0 µM 97% | [6]; [8] 97% | [6]; at 50.0 µM 97.8%
inactive: [1]; [7] 13% | [2]; [7] 22% | [3]; [7] -2% | [4]; [7] -22% | [5]; [7] 7% | [6]; [7] 13%

Cc1c(CCl)c(=O)oc2c(C)c3occ(CCl)c(=O)c3cc12
active: [1]; at 50.0 µM 80.1% | [2]; at 50.0 µM 82.5% | [3]; at 50.0 µM 84.5% | [4]; at 50.0 µM 85.4% | [5]; at 50.0 µM 87.5% | [6]; at 50.0 µM 77.7%
inactive: [1]; [7] 6% | [1]; [8] 12% | [2]; [7] 20% | [2]; [8] 31% | [3]; [7] 17% | [3]; [8] 42% | [4]; [7] 41% | [4]; [8] 60% | [5]; [7] 28% | [5]; [8] 57% | [6]; [7] 29% | [6]; [8] 67%

O=C(O)c1ccc2c(c1)CC1(C2)Cc2cc3c(cc2C1=O)CCC3 (stereo not given)
inactive: [1]; [7] 34% | [1]; [8] 34% | [2]; [7] 22% | [2]; [8] 22% | [3]; [7] 19% | [3]; [8] 19% | [4]; [7] 21% | [4]; [8] 21% | [5]; [7] 12% | [5]; [8] 12% | [6]; [7] 25% | [6]; [8] 25%
active: [1]; at 50.0 µM 84.3% | [2]; at 50.0 µM 83.8% | [3]; at 50.0 µM 79.5% | [4]; at 50.0 µM 83.1% | [5]; at 50.0 µM 81.8% | [6]; at 50.0 µM 79.9%

CN(C)c1cc2nc3ccccc3nc2cc1O
inactive: [1]; [7] 2% | [1]; [8] 46% | [1]; at 50.0 µM 62.9% | [2]; [7] -1% | [2]; [8] 53% | [2]; at 50.0 µM 15.6% | [3]; [7] -1% | [3]; [8] 26% | [3]; at 50.0 µM 34.6% | [4]; [7] -7% | [4]; [8] 34% | [4]; at 50.0 µM 45.8% | [5]; [7] -3% | [5]; [8] 59% | [6]; [7] 7%
active: [5]; at 50.0 µM 94.5% | [6]; [8] 76% | [6]; at 50.0 µM 81.9%

O=c1ccccc(Br)c1O
active: [1]; [8] 97% | [1]; at 50.0 µM 98.7% | [2]; [8] 93% | [2]; at 50.0 µM 97.8% | [3]; [8] 97% | [3]; at 50.0 µM 99.6% | [4]; [8] 87% | [4]; at 50.0 µM 93.1% | [5]; [8] 98% | [5]; at 50.0 µM 97.6% | [6]; [8] 97% | [6]; at 50.0 µM 98.9%
inactive: [1]; [7] 12% | [2]; [7] 10% | [3]; [7] 6% | [4]; [7] 19% | [5]; [7] 8% | [6]; [7] 9%

Cc1nc2c(=O)[nH]c3ccc(Cl)cc3c2o1
active: [3]; [8] 90% | [4]; at 50.0 µM 77.3% | [5]; [8] 75% | [6]; [8] 89%
inactive: [1]; [7] 3% | [1]; [8] 60% | [1]; at 50.0 µM 42.5% | [2]; [7] 3% | [2]; [8] 59% | [2]; at 50.0 µM 38.1% | [3]; [7] 9% | [3]; at 50.0 µM 40.7% | [4]; [7] 7% | [4]; [8] 12% | [5]; [7] 6% | [5]; at 50.0 µM 60.2% | [6]; [7] 8% | [6]; at 50.0 µM 46.2%

CN(C)CCC(/C=C/c1ccccc1)=N\Nc1ccc(Cl)c(Cl)c1
active: [1]; [7] 98% | [1]; [8] 96% | [1]; at 50.0 µM 99.7% | [2]; [7] 99% | [2]; [8] 98% | [2]; at 50.0 µM 99.6% | [3]; [7] 99% | [3]; [8] 98% | [3]; at 50.0 µM 99.5% | [4]; [7] 75% | [4]; [8] 95% | [4]; at 50.0 µM 98% | [5]; [7] 95% | [5]; [8] 97% | [5]; at 50.0 µM 99.3% | [6]; [7] 98% | [6]; [8] 97% | [6]; at 50.0 µM 99.5%

Source: PubChem BioAssay (NCI)
